The panel holds about 79,000 compounds, 15% with a hit somewhere; the sample as a whole holds those more often. Values without a mark were called inactive. Calls of active or inactive are those of the source. Cut-off read from the data, not from the text of the source: active = growth inhibition above about 70%; inactive = the rest.
Experiments:
[1] = NCI Yeast Anticancer Drug Screen. Data for the rad50 strain (AID 155);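 note: 0% = growth of vehicle-only cultures of the same strain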; details: S. cerevisiae rad50 strain growth inhibition, active compounds read high
Summary of the method: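 Readout: growth inhibition relative to vehicle-treated cultures. Compound exposure was carried out in a genetically defined yeast strain deficient in DNA damage repair.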

[2] = NCI Yeast Anticancer Drug Screen. Data for the mec2-1 strain (AID 157); details: S. cerevisiae mec2-1 strain, active compounds read high
Summary of the method: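 Strain: mec2-1 (DNA repair/cell cycle alteration). Compound exposure, then growth measured; inhibition expressed relative to vehicle.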

[3] = NCI Yeast Anticancer Drug Screen. Data for the sgs1 mgt1 strain (AID 161);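 note: 0% = growth of cultures given vehicle only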; details: S. cerevisiae sgs1 mgt1 strain, active compounds read high
Summary of the method: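 Test agents were incubated with a DNA-repair-mutant yeast strain. Growth was then read and compared against vehicle-treated controls.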

[4] = NCI Yeast Anticancer Drug Screen. Data for the cln2 rad14 strain (AID 165);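 note: 0% = growth equal to vehicle treated cultures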; details: S. cerevisiae cln2 rad14 strain, active compounds read high
Summary of the method: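 Compounds are applied to the cln2 rad14 yeast strain, and growth is then compared with that of vehicle-treated cultures to give inhibition.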

[5] = NCI Yeast Anticancer Drug Screen. Data for the bub3 strain (AID 167); details: S. cerevisiae bub3 mutant strain, active compounds read high
Summary of the method: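 Readout: yeast growth inhibition, expressed relative to vehicle-only wells. The test organism is a mutant strain from a panel with lesions in DNA repair or checkpoint genes.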

[6] = NCI Yeast Anticancer Drug Screen. Data for the mlh1 rad18 strain (AID 175); details: S. cerevisiae mlh1 rad18 strain growth inhibition, active compounds read high
Summary of the method: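 Read-out is yeast growth inhibition, calculated against vehicle-only controls. The compound was applied to a strain engineered with DNA damage repair alterations.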

[7] = at 5.0 µM (retest, dose inferred, filed as 0.5)
[8] = at 50.0 µM (retest, dose inferred, filed as 5.0)

SMILES | growth inhibition [1, 7] [%] | growth inhibition [1, 8] | growth inhibition ([1]; at 50.0 µM) | growth inhibition [2, 7] [%] | growth inhibition [2, 8] | growth inhibition ([2]; at 50.0 µM) | growth inhibition [3, 7] [%] | growth inhibition [3, 8] | growth inhibition ([3]; at 50.0 µM) | growth inhibition [4, 7] [%] | growth inhibition [4, 8] | growth inhibition ([4]; at 50.0 µM) | growth inhibition [5, 7] [%] | growth inhibition [5, 8] | growth inhibition ([5]; at 50.0 µM) | growth inhibition [6, 7] [%] | growth inhibition [6, 8] | growth inhibition ([6]; at 50.0 µM)
O=[N+]([O-])C1CCCC(C2=CSC3CCCCC3N2)C1 (stereo not given) | 5 | -7% | 48.2% | -21 | 10% | 80.8% (active) | -26 | -2% | 63.4% | -4 | 16% | 11.1% | 1 | 29% | 86% (active) | -24 | 36% | 37.9%
O=C(NC(Cc1ccc(I)cc1)C(=O)O)c1cccc(Br)c1 (stereo not given) | 24 | 39% | -14.4% | 13 | 6% | -35% | 23 | 37% | -20.5% | 17 | 34% | -8.15% | 21 | 29% | -28.9% | 23 | 32% | -15.9%
c1ccc(C2CC(c3ccc4ccccc4c3)=Nc3ccccc3S2)cc1 (stereo not given) | 0 | 40% | 76.8% (active) | -4 | 72% (active) | 50.6% | 8 | 78% (active) | 80.8% (active) | -11 | 19% | 69.5% | 21 | 91% (active) | 96.5% (active) | 3 | 76% (active) | 88.1% (active)
NCC(O)CSc1ccc(Cl)c(Cl)c1 (stereo not given) | 2 | 11% | 8.95% | -2 | -4% | 14.2% | 1 | 16% | 18.8% | 5 | 9% | 74.8% (active) | 3 | 3% | 17.2% | 4 | 7% | 11.4%
CC(C)c1ccc2c(c1)CC[C@H]1[C@](C)(CN)CCC[C@]21C | 3 | 98% (active) | 98.8% (active) | 2 | 98% (active) | 89.2% (active) | 11 | 99% (active) | 99.7% (active) | 3 | 97% (active) | 91.8% (active) | 7 | 99% (active) | 90% (active) | -9 | 98% (active) | 98.4% (active)
[O-]/[N+]1=[N+](\[O-])c2ccccc2CCc2ccccc21 | -1 | -4% | 3.8% | -1 | 1% | -4.65% | 4 | 1% | 40.1% | -1 | -4% | 1% | -1 | 0% | 15.4% | -3 | 3% | 1.6%
CC(CCC(=O)O)[C@H]1CCC2[C@H]3C(CC[C@@]21C)[C@@]1(C)CCC(O)C[C@H]1C[C@@H]3O (stereo not given in full) | -11 | 46% | 75.1% (active) | -13 | 56% | 73.2% (active) | -10 | 60% | 79.3% (active) | 2 | 73% (active) | 73% (active) | -13 | 86% (active) | 56.1% | -26 | 76% (active) | 71.6% (active)
O=C(Cc1c[nH]c2ccccc12)N/N=C/c1ccc(Cl)cc1[N+](=O)[O-] | -5 | 73% (active) | 39.8% | 1 | 88% (active) | 20.4% | -4 | 94% (active) | 36.6% | -5 | 89% (active) | 38.8% | -3 | 93% (active) | 19.5% | 13 | 90% (active) | 66.7%
C#Cc1cccc(N=Cc2cc(Cl)cc(Cl)c2O)c1 | 13 | 90% (active) | 94.6% (active) | 8 | 90% (active) | 94.3% (active) | 20 | 97% (active) | 97.8% (active) | -1 | 91% (active) | 62.4% | -1 | 80% (active) | 89.9% (active) | 20 | 98% (active) | 97.2% (active)
CN(C)c1ccc(C=Nc2cncc3ccccc23)cc1 | 0 | -11% | -55.6% | 5 | -9% | -18.6% | -3 | 10% | -12.8% | -20 | -6% | -39.5% | 3 | 4% | -6.05% | 7 | 4% | -7.35%
